Screening data from PubChem BioAssay.
RBX1-CUL1 inh = inhibitors of human ROC1-CUL1 ubiquitin ligase activity. 0.6% of 140,000 active. inhibition, % at 10 µM. P62877+Q13616. in vitro K48 di-Ub FRET, acceptor:donor ratio, 45 min; in the data active means inhibition above about 25%
Target sequence (P62877 whole entry, looked up): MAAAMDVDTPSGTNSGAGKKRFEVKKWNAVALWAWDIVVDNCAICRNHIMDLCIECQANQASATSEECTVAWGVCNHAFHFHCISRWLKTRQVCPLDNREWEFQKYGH
Target sequence (Q13616 whole entry, looked up): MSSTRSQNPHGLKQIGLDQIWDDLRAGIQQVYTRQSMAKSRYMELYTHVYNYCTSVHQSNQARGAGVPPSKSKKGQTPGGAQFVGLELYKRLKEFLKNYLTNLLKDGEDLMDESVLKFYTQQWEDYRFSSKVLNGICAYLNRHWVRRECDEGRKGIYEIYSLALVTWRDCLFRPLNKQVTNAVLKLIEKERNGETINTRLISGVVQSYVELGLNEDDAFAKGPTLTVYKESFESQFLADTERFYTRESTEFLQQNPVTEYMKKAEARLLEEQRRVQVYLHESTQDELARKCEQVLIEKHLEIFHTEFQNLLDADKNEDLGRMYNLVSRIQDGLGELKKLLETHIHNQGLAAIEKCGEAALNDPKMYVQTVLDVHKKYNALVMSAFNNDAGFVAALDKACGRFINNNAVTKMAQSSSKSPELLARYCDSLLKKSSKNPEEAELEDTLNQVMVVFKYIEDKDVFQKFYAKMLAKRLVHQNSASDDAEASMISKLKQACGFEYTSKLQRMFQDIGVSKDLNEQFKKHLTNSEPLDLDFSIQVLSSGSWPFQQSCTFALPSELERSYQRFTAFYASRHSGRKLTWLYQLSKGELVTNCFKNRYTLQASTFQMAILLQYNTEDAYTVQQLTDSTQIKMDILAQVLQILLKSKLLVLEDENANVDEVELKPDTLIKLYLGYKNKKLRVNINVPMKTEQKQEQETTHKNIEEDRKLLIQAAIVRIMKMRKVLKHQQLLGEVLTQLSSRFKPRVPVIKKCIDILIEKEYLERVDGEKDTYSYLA
Active calls of the source: *. Only a selection was taken, and hits are over-represented in it overall.

SMILES	RBX1-CUL1 inh
O=C(CN1C(=O)c2cccc3cccc1c23)Nc1ccc2c(c1)OCO2	1
CCOCC(=O)Nc1nnc(CC)s1	5
O=C(O)c1cccc(N2C(=O)/C(=C/c3ccc(Cl)cc3)SC2=S)c1	31*
Cc1cc(C(=O)NC2CCCN(C3CCN(C)CC3)C2)n[nH]1 (configuration not stated)	0
Cc1nc2c(nc1Cl)c(=O)n(C)c(=O)n2C	-5
CC(=O)c1ccccc(OC(=O)c2ccccc2)c1=O	81*
CCOc1cc(/C=C2\C(=O)NN(c3ccccc3)C2=O)cc(Br)c1OCc1ccccc1C	30*
CCN(CC)C(=O)CCSc1nnc(-c2ccc(C)cc2)o1	9
C=CCOc1cccc(C2C(C(=O)c3cccs3)C(=O)C(=O)N2Cc2cccnc2)c1 (configuration not stated)	-8
O=C1NC(=S)N(c2ccc(Cl)cc2)C(=O)/C1=C/c1cccn1-c1cccc(C(=O)O)c1	25*
Nc1c(C(=O)Nc2ccccc2F)sc2nc3c(cc12)CCCCC3	2
OCC1(CCOc2ccccc2)CCN(Cc2cccnc2)CC1	2
O=C(O)c1cccc(-c2ccc(/C=C3\SC(=S)N(c4cccc(F)c4)C3=O)o2)c1	94*
Nc1ccc2ccc3cccnc3c2n1	-8
Cc1ccc(N2C(=O)NC(=O)C3C2=NC(=O)C3(NC(=O)C(C)(C)C)C(F)(F)F)cc1 (configuration not stated)	-6
COC1(OC)C(c2cccs2)C(C#N)(C#N)C1(OC)OC (configuration not stated)	1
O=C(Cn1cc([N+](=O)[O-])cn1)N/N=C/c1cnc2ccccc2n1	12
O=C(Nc1ccc(-c2cscn2)cc1)C1CCCN(C(=O)CCN2CCCCO2)C1 (configuration not stated)	0
Cc1c(Cl)cccc1N1C(=O)/C(=C/c2cn(CC(=O)O)c3ccccc23)C(=O)NC1=S	81*
COc1ccccc1OCC(=O)N1CCc2c(cnc(C)c2CNC(=O)C(OC)c2ccccc2)C1 (configuration not stated)	-4
Cc1ccc(C(=O)O)cc1-n1c(C)ccc1-c1ccccc1	7
COc1cc(/C=C2/C(=O)NN(c3ccc(C)c(Cl)c3)C2=O)cc(Cl)c1O	19
O=C(CSc1n[nH]c(-c2ccc(Br)cc2)n1)c1ccc([N+](=O)[O-])cc1	0
COc1cccc(C(=O)Nc2ccccc2SCC2=Nc3c(C)cccc3C(=O)C2)c1	4
COc1ccccc1/C=C1/C(=O)NN(c2ccc(Br)cc2)C1=O	3
SMILES	RBX1-CUL1 inh
CC1(CNC(=O)C2CCC(=O)N(CCCc3ccccc3)C2)COC1 (configuration not stated)	-1
Cc1[nH]n(-c2ccccc2)c(=O)c1C(c1ccco1)c1c(C)[nH]n(-c2ccccc2)c1=O	5
C=CCNC(=O)c1coc(COc2ccc(C)cc2OC)n1	0
O=C(Nc1ccc(S(=O)(=O)N2CCCCCC2)cc1)C(F)(F)F	9
Cc1c(C(=O)Nc2ccccc2)nnn1-c1ccccc1	1
COC(=O)c1ccc(NC(=O)CSc2nc(C)nc3sc4c(c23)CCC4)cc1	3
O=C(O)c1ccc2c(c1)C1C=CCC1C(C1CC=CCC1)N2 (configuration not stated)	101*
Cc1sc2nc(CN3CCOCC3)[nH]c(=O)c2c1C	5
C=CCn1c(SCc2ccc(C(=O)NCCCO)cc2)nc2sc3c(c2c1=O)CCCC3	-8
CCOC(=O)C1=C(C)N=c2s/c(=C\c3cc(I)c(O)c(OC)c3)c(=O)n2C1c1ccc(OC)cc1 (configuration not stated)	46*
COc1ccc(O)c(CNC2COc3c(cccc3OC)C2)c1 (configuration not stated)	0
c1ccc(-c2nc3c(c(-c4ccccc4)n2)CCCCCC3)cc1	-3
COc1ccc([N+](=O)[O-])cc1/C=N/n1c(-c2ccccc2)n[nH]c1=S	-6
CC(=O)c1sc(N2C(=O)C(=O)C(C(=O)c3cc4ccccc4o3)C2c2ccc(F)cc2)nc1C (configuration not stated)	-1
O=C1/C(=C\c2cccs2)C(c2ccccc2)=NN1c1ccc(Cl)c(Cl)c1	-5
O=C(O)c1cc2cc(Br)ccc2oc1=O	10
Cc1cc(Br)ccc1NC(=O)CN1CCC(C)CC1	98*
Cc1cc(-c2ccccc2)nn1-c1nc2ccccc2s1	-3
O=C(c1cccc(OC2CCN(C(=O)c3cscn3)CC2)c1)N1CCOCC1	-2
O=C(NCc1ccc(Cl)cc1)NC(C(F)(F)F)C(F)(F)F	6
COc1ccc(-c2cnnc(N(C)Cc3cccc4cnccc34)n2)cc1	2
Cc1ccc(C)n1-c1ccc(C(N)=O)cc1	2
CCOc1cc(/C=C2/SC(=NC)N(C)C2=O)cc(I)c1O	-7
CC1(C)Cc2c(c(N3CCOCC3)nc3sc(C(=O)c4ccccc4)c(NC(=O)c4ccccc4)c23)CO1	-1
CC(C)(C)C(=O)Nc1ccccc1C(O)c1ccccc1 (configuration not stated)	-6
SMILES	RBX1-CUL1 inh
CN1C(=O)/C(=C/c2ccc(N3CCCC3)cc2)C(=O)NC1=S	13
CC(=O)N1CCCN(C(=O)c2cn(Cc3cccc(Cl)c3)nn2)CC1	-3
O=C(O)CSc1cccnc1Sc1ccc(Cl)cc1	5
COC(=O)c1csc([N+](=O)[O-])c1SCc1ccccc1	7
CC1=NOC(=O)/C1=C\c1cccs1	9
COc1cc(CC2=NC(=O)N(CC(=O)Nc3ccc(C)cc3)C2=O)cc(Cl)c1OCc1cccc(C(=O)O)c1	45*
COc1cccc(-c2nc3cc(NC(=O)c4cc5ccccc5o4)ccc3o2)c1	10
COc1ccc(/C=N\N=C(/N)SCc2c(Br)c(=O)n(-c3ccccc3)n2C)cc1	-2
CCCOC(=O)c1cccc(-c2ccc(/C=C3\C(=O)N(c4ccc(S(N)(=O)=O)cc4)N=C3C(F)(F)F)o2)c1	5
C=CCOc1ccccc1NC(=O)c1cccc(Cl)c1	-2
Cc1ccc(-c2nn3c(-c4cccs4)c(C#N)cnc3c2Br)cc1	0
CCCN1C(=O)c2ccc(C(=O)Nc3ccc(Br)cc3C(=O)O)cc2C1=O	9
N#Cc1cccc(NC(=O)c2ccccc2Br)c1	10
COc1cc(C2C(C(=O)c3cc4ccccc4o3)C(=O)C(=O)N2c2nnc(C)s2)ccc1OCc1ccccc1 (configuration not stated)	65*
O=C(COc1ccc2ccccc2c1)NCC(=O)N/N=C/c1ccc(OCc2ccc(F)cc2)cc1	-1
Cc1ccc(NC(=O)c2c(NC(=O)C(C)(C)C)sc3c2CCCC3)c(C)c1	-5
Cc1nc(N2C(=O)C(=O)C(C(=O)c3ccccc3)C2c2ccc(Br)cc2)sc1C (configuration not stated)	0
Cc1ccc(NC(=O)CN2C(=O)S/C(=C\c3ccc(-c4cc(C(=O)O)ccc4Cl)o3)C2=O)cc1C	8
Cc1ccc(NC(=S)Nc2ccc3nsnc3c2)cc1	66*
O=C1C2C(c3ccc(Br)cc3)OC3(C(=O)c4ccccc4C3=O)C2C(=O)N1c1ccc(Oc2ccc(Cl)cc2)cc1 (configuration not stated)	0
Cc1cc(Cl)ccc1OCCCCCN1CCNCC1	-4
COc1ccc(-n2c(SC(F)F)nnc2-c2cccs2)cc1	-8
